Compounds without any hit were thinned out: in the full panel of roughly 79,000, 15% have a hit. Active and inactive are the calls of the source. Rule as the data show it: active = growth inhibition above about 70%; inactive = the rest.
Key:
[1] = NCI Yeast Anticancer Drug Screen. Data for the rad50 strain (AID 155);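 also: 0% = growth of vehicle-only cultures of the same strain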; conditions: S. cerevisiae rad50 strain growth inhibition; at 50.0 µM; active compounds read high
Method in brief: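 Compounds were tested on a yeast strain with an engineered DNA damage repair alteration; the reported value is growth inhibition normalised to vehicle treatment.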

[2] = NCI Yeast Anticancer Drug Screen. Data for the mec2-1 strain (AID 157); conditions: S. cerevisiae mec2-1 strain, at 50.0 µM, active compounds read high
Method in brief: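 Strain: mec2-1 (DNA repair/cell cycle alteration). Compound exposure, then growth measured; inhibition expressed relative to vehicle.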

[3] = NCI Yeast Anticancer Drug Screen. Data for the sgs1 mgt1 strain (AID 161);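 also: 0% = growth of cultures given vehicle only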; conditions: S. cerevisiae sgs1 mgt1 strain, at 50.0 µM, active compounds read high
Method in brief: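 Genetically altered yeast, compound exposure, growth inhibition relative to vehicle.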

[4] = NCI Yeast Anticancer Drug Screen. Data for the cln2 rad14 strain (AID 165);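 also: 0% = growth equal to vehicle treated cultures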; conditions: S. cerevisiae cln2 rad14 strain, at 50.0 µM, active compounds read high
Method in brief: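 Compounds are applied to the cln2 rad14 yeast strain, and growth is then compared with that of vehicle-treated cultures to give inhibition.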

[5] = NCI Yeast Anticancer Drug Screen. Data for the bub3 strain (AID 167); conditions: S. cerevisiae bub3 mutant strain, at 50.0 µM, active compounds read high
Method in brief: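 Growth of a checkpoint-deficient yeast mutant is measured after compound exposure. Values represent inhibition relative to vehicle.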

[6] = NCI Yeast Anticancer Drug Screen. Data for the mlh1 rad18 strain (AID 175); conditions: S. cerevisiae mlh1 rad18 strain growth inhibition; at 50.0 µM; active compounds read high
Method in brief: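 Read-out is yeast growth inhibition, calculated against vehicle-only controls. The compound was applied to a strain engineered with DNA damage repair alterations.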

Measured: growth inhibition

CN=C1CC2CCCC1C2 (stereo not drawn)
inactive: [1] -15.7% | [2] 0.85% | [3] -5.8% | [4] -6.1% | [5] -7.95% | [6] -15.4%

CCCCCCCCCCCO/N=C\c1c2c(O)c3c(O)c(C)c4c(c3c1O)C(=O)C(C)(O/C=C\C(OC)C(C)C(OC(C)=O)C(C)C(O)C(C)C(O)C(C)/C=C\C=C(\C)C(=O)N2)O4 (stereo not drawn)
inactive: [1] -4.75% | [2] -4.75% | [3] -13.7% | [4] -9.75% | [5] -5.1% | [6] 26.2%

CC(C)(C)c1ccc(OS(=O)(=O)c2ccc(Cl)c(Cl)c2)cc1
inactive: [1] 0.4% | [2] 17.4% | [3] 0.35% | [4] 31.6% | [5] 6.8% | [6] -4.85%

CC1=C[C@H](C[C@]2(C)c3c(c4c(C)cccc4oc3=O)O[C@@H]2C)OC1=O
inactive: [1] 1% | [2] 24.4% | [3] 11.3% | [4] 17.2% | [5] -3.2% | [6] 33.2%

CC1(C(=O)O)CCCC2(C)c3ccc(O)cc3CCC12 (stereo not drawn)
inactive: [1] 37% | [2] 29.9% | [3] 61.2% | [4] -3% | [5] 61.1% | [6] 45%

O=c1c2c(-c3cc(-c4ccccc4)nc4[nH]n(-c5ccccc5)c(=O)c34)cc(-c3ccccc3)nc2[nH]n1-c1ccccc1
inactive: [1] 0.45% | [2] -6.2% | [3] 0.35% | [4] -38.5% | [5] 4.85% | [6] -22.6%

COc1cc2c(cc1OC)C(=O)/C(=C/c1ccc([N+](=O)[O-])cc1)CC2
inactive: [1] -50.2% | [2] -56.5% | [3] -11.9% | [4] -38.2% | [5] -28% | [6] -33.9%

COc1ccc(C(=O)CCl)c(O)c1OC
inactive: [1] -4.95% | [2] 5.95% | [3] -5.6% | [4] 14.8% | [5] 5.7% | [6] 11.8%

Cc1cc(N)c(C)c2ccncc12
inactive: [1] -11.4% | [2] 0% | [3] -11.5% | [4] -15.2% | [5] 24.2% | [6] 2.75%

CC12CCC(/C(=C/N(O)/C=C3\C(=O)C4(C)CCC3C4(C)C)C1=O)C2(C)C
inactive: [1] -17.6% | [2] -11.8% | [3] -30.1% | [4] 1.85% | [5] 6.75% | [6] 0.8%

O=S(=O)([O-])c1ccc2c[n+]3ccccc3cc2c1
inactive: [1] -16.1% | [2] 5% | [3] -0.95% | [4] -44.6% | [5] 6.1% | [6] -10.3%

CN(C)CC1CCC(=C2CCCC2)C1=O (stereo not drawn)
inactive: [1] -8.9% | [2] -10.7% | [3] 11.8% | [4] 6.2% | [5] 3.6% | [6] 20.6%

N#Cc1cnn(-c2ccc([N+](=O)[O-])cc2)c1N
inactive: [1] 14.8% | [2] -16.6% | [3] 3.85% | [4] -26.6% | [5] 1.7% | [6] 20.5%

O=C(O)C(CNCc1ccccc1)(c1ccccc1)c1ccccc1
inactive: [1] 5.55% | [2] -9.25% | [3] 10.3% | [4] 4.9% | [5] 1.3% | [6] 12.7%

CCN(CC)/N=C\c1c2ccccc2cc2ccccc12
inactive: [1] 19.8% | [2] 11.2% | [3] 7.7% | [4] 9.4% | [5] 13.3% | [6] 60.4%

CNC(=O)OCc1c(COC(=O)NC)c(-c2ccc(S(=O)(=O)c3ccccc3)cc2)n(C)c1C
inactive: [1] -5.85% | [2] -3.85% | [3] -1.95% | [4] -2.7% | [5] -16.4% | [6] -42.6%

CCOC(=O)Cn1c2ccccc2c(=O)c2cc(C)c(C)c(C#N)c21
inactive: [1] 13.4% | [2] -12.9% | [3] -11.6% | [4] 9% | [5] 8.5% | [6] 8.1%

CC(c1ccc(N)cc1)n1cnc2c(Cl)ncnc21 (stereo not drawn)
inactive: [1] -3.75% | [2] 18.2% | [3] 4.1% | [4] -5.5% | [5] 8.85% | [6] 7.85%

COc1ccccc1NC=O
inactive: [1] -1.5% | [2] -25.1% | [3] -3.65% | [4] 16.8% | [5] -7.4% | [6] 2.55%

O=S(=O)([O-])c1ccc2c(c1)-c1nc-2nc2[n-]c(nc3nc(nc4[n-]c(n1)c1ccc(S(=O)(=O)[O-])cc41)-c1cc(S(=O)(=O)[O-])ccc1-3)c1ccc(S(=O)(=O)[O-])cc21.[Cu+2].[Na+]
inactive: [1] -13.7% | [2] -40.1% | [3] -23.8% | [4] -16.2% | [5] -34% | [6] -94.2%

COc1cc2c(cc1OC)C1c3ccccc3CCCN1CC2 (stereo not drawn)
inactive: [1] -40.4% | [2] -4.5% | [3] -57.5% | [4] 0.55% | [5] -23.6% | [6] -27%

CC(Nc1ccc([N+](=O)[O-])cc1)S(=O)(=O)O (stereo not drawn)
inactive: [1] 7.4% | [2] -0.2% | [3] 13.4% | [4] 16.6% | [5] 12.4% | [6] 18.4%

COc1cccc(S(=O)(=O)c2c(C)cc(C)cc2C)c1
inactive: [1] -12.7% | [2] -12.6% | [3] -12.8% | [4] -42% | [5] 1.1% | [6] -12.8%

O=C1CSC(c2ccccc2F)N1c1ncccn1 (stereo not drawn)
inactive: [1] -3.2% | [2] -6.8% | [3] 0.75% | [4] -20.8% | [5] 8% | [6] -1.4%

O=C(Nc1ccc(Cl)c(Cl)c1)OCC1CC2C=CC1C2 (stereo not drawn)
active: [1] 95.2% | [2] 97.8% | [3] 97.3% | [4] 94.8% | [5] 94.9% | [6] 95%

CCOC(=O)C1=C(c2ccccc2)N=c2ccccc2=S1C (stereo not drawn)
inactive: [1] 7.25% | [2] -2.3% | [3] 18.1% | [4] -3.35% | [5] 5.1% | [6] 20.4%

Cc1cc2ccccc2c[n+]1CC(=O)c1ccc([N+](=O)[O-])cc1
inactive: [1] -4.1% | [2] 32.1% | [3] 62% | [4] -1.85% | [5] 7.35% | [6] 51.7%

CN(C)C(=O)NO
inactive: [1] -32% | [2] -26.1% | [3] -11.8% | [4] -19.8% | [5] -3.3% | [6] -28.4%

COC1CCC(/C(C#N)=C/C2CCC(N(C)C)CC2)CC1 (stereo not drawn)
inactive: [1] 12.9% | [2] 16.2% | [3] 20.9% | [4] 10.6% | [5] 9.85% | [6] 18.6%

CC[Si](/C=C(/C)C(C)(C)C)(CC)CC
inactive: [1] 0.9% | [2] -21.9% | [3] -7.05% | [4] -34.1% | [5] -8.05% | [6] -5.1%

CC(=O)OC(C)=O
inactive: [1] -20.2% | [2] 9.9% | [3] 8% | [4] -33% | [5] 7.55% | [6] -16.4%

CCOc1ccccc1NC(=O)CC(C)=O
inactive: [1] 14.3% | [2] 20.6% | [3] 22.2% | [4] 1.9% | [5] 33.3% | [6] 10.4%

COc1ccc(/C=C2\N=C(c3ccc([N+](=O)[O-])cc3)OC2=O)cc1Br
inactive: [1] 29.9% | [2] 21.6% | [3] 27.5% | [4] 23.4% | [5] -1.95% | [6] 29.4%

CC(=O)Nc1cc(Cl)c(Oc2ccccc2)cc1[N+](=O)[O-]
inactive: [1] 19.2% | [2] 27.9% | [3] 27.7% | [4] 33% | [5] 52% | [6] 14.6%

NC(CCCCC(=O)O)C(=O)O (stereo not drawn)
inactive: [1] -30.1% | [2] -22.3% | [3] -12.9% | [4] -38.2% | [5] -11.2% | [6] 0.15%

CCOC(=O)C(=O)C1CCCC(C)C1=O (stereo not drawn)
inactive: [1] 16% | [2] 11.8% | [3] -16.6% | [4] -43.1% | [5] 10.8% | [6] 1.05%

COC(=O)c1cccc(O)c1O
inactive: [1] 12.9% | [2] -0.3% | [3] -1.5% | [4] -41.4% | [5] 18% | [6] -0.65%

COc1ccc2oc(=O)c(-c3csc(-c4ccccc4)n3)cc2c1
inactive: [1] 13.6% | [2] 5.85% | [3] -5.5% | [4] 1.25% | [5] -24.4% | [6] -45.2%

From PubChem BioAssay (NCI)
